Compounds without any hit were thinned out: in the full panel of roughly 79,000, 15% have a hit. Activity calls are given as the source filed them. Cut-off read from the data, not from the text of the source: active = growth inhibition above about 70%; inactive = the rest.
Legend:
[1] = NCI Yeast Anticancer Drug Screen. Data for the rad52 strain (AID 147);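 note: 0% = growth of vehicle-treated control cultures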; details: S. cerevisiae rad52 mutant growth inhibition, stronger effect = higher value
Summary of the method: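 Compounds are applied to a genetically defined yeast strain lacking normal DNA damage repair, and inhibition of growth is expressed relative to cultures given vehicle only.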

[2] = NCI Yeast Anticancer Drug Screen. Data for the wt1 strain (AID 149);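 note: 0% = growth of vehicle-treated wt1 cultures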; details: S. cerevisiae wt1 strain (SPY 50644) growth inhibition, stronger effect = higher value
Summary of the method: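 Using yeast strain wt1, compound-induced growth inhibition was determined against vehicle-treated cultures.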

[3] = NCI Yeast Anticancer Drug Screen. Data for the rad50EPP+ strain (AID 151);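 note: 0% = growth of vehicle-treated control cultures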; details: S. cerevisiae rad50 mutant strain, stronger effect = higher value
Summary of the method: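 Compounds were applied to the rad50EPP+ yeast strain, which bears a defined DNA repair alteration, and growth inhibition was determined relative to vehicle-treated cultures.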

[4] = NCI Yeast Anticancer Drug Screen. Data for the mgt1 strain (AID 153); details: S. cerevisiae mgt1 mutant growth inhibition, stronger effect = higher value
Summary of the method: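 Strain: mgt1 yeast, one of a set carrying defined DNA damage repair or cell cycle control alterations. Compound-treated growth compared with vehicle.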

[5] = NCI Yeast Anticancer Drug Screen. Data for the rad50 strain (AID 155);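 note: 0% = growth of vehicle-only cultures of the same strain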; details: S. cerevisiae rad50 strain growth inhibition, stronger effect = higher value
Summary of the method: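 Relative growth inhibition (compound vs vehicle) was measured in yeast with a defined repair-gene alteration.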

[6] = NCI Yeast Anticancer Drug Screen. Data for the mec2-1 strain (AID 157); details: S. cerevisiae mec2-1 strain, stronger effect = higher value
Summary of the method: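 Strain: mec2-1 (DNA repair/cell cycle alteration). Compound exposure, then growth measured; inhibition expressed relative to vehicle.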

[7] = NCI Yeast Anticancer Drug Screen. Data for the rad14 strain (AID 159);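 note: 0% = growth of vehicle-treated control cultures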; details: S. cerevisiae rad14 strain growth inhibition, stronger effect = higher value
Summary of the method: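 Screen for anticancer potential: a yeast strain altered in DNA damage repair is grown with compound, and reduced growth is quantified against vehicle controls.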

[8] = NCI Yeast Anticancer Drug Screen. Data for the sgs1 mgt1 strain (AID 161);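 note: 0% = growth of cultures given vehicle only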; details: S. cerevisiae sgs1 mgt1 strain, stronger effect = higher value
Summary of the method: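 Read-out: growth inhibition vs vehicle controls. Cells: mutant yeast strain deficient in DNA damage repair.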

[9] = NCI Yeast Anticancer Drug Screen. Data for the CLN2oe strain (AID 163);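 note: 0% = growth of vehicle-only control cultures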; details: S. cerevisiae CLN2oe strain, stronger effect = higher value
Summary of the method: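 Growth of a genetically modified yeast strain is measured after compound exposure and compared with cultures given vehicle alone.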

[10] = NCI Yeast Anticancer Drug Screen. Data for the cln2 rad14 strain (AID 165);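 note: 0% = growth equal to vehicle treated cultures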; details: S. cerevisiae cln2 rad14 strain, stronger effect = higher value
Summary of the method: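 Compounds are applied to the cln2 rad14 yeast strain, and growth is then compared with that of vehicle-treated cultures to give inhibition.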

[11] = NCI Yeast Anticancer Drug Screen. Data for the bub3 strain (AID 167); details: S. cerevisiae bub3 mutant strain, stronger effect = higher value
Summary of the method: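 Screening used yeast with an engineered genetic alteration affecting cell cycle control. Compound-exposed cultures were compared with vehicle cultures, and reduced growth was taken as inhibition.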

[12] = NCI Yeast Anticancer Drug Screen. Data for the wt2 strain (AID 169);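 note: 0% = growth of vehicle-treated yeast cultures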; details: S. cerevisiae wt2 strain growth inhibition, stronger effect = higher value
Summary of the method: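 This strain belongs to a panel of yeast strains with defined genetic alterations in DNA damage repair or cell cycle control. Compounds are applied, and growth inhibition is measured against vehicle-treated cultures.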

[13] = NCI Yeast Anticancer Drug Screen. Data for the mlh1 strain (AID 171);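 note: 0% = growth of vehicle-treated control cultures of the same strain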; details: S. cerevisiae mlh1 strain growth inhibition, stronger effect = higher value
Summary of the method: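 Growth of the mutant yeast strain after compound exposure, expressed as inhibition relative to vehicle-only controls.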

[14] = NCI Yeast Anticancer Drug Screen. Data for the sgs1 strain (AID 173);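 note: 0% = growth of vehicle-only control cultures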; details: S. cerevisiae sgs1 mutant, stronger effect = higher value
Summary of the method: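 Growth of a yeast strain bearing a defined genetic alteration is measured after compound treatment. Inhibition is expressed relative to vehicle-only controls.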

[15] = NCI Yeast Anticancer Drug Screen. Data for the mlh1 rad18 strain (AID 175); details: S. cerevisiae mlh1 rad18 strain growth inhibition, stronger effect = higher value
Summary of the method: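 Read-out is yeast growth inhibition, calculated against vehicle-only controls. The compound was applied to a strain engineered with DNA damage repair alterations.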

[16] = NCI Yeast Anticancer Drug Screen. Data for the rad18 strain (AID 177); details: S. cerevisiae rad18 mutant growth inhibition, stronger effect = higher value
Summary of the method: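 Growth of the mutant yeast strain after compound exposure, normalised to vehicle-only cultures.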

[17] = at 5.0 µM (retest, dose inferred, filed as 0.5)
[18] = at 50.0 µM (retest, dose inferred, filed as 5.0)

Measured: growth inhibition

O=C1c2ccccc2C(=O)c2c(NC3CCCCC3)ccc(Nc3ccc(S(=O)(=O)O)cc3)c21
active: [3]; at 33.0 µM 80% | [4]; at 33.0 µM 81% | [5]; at 50.0 µM 79.2% | [6]; at 50.0 µM 77% | [7]; at 100.0 µM 71% | [8]; [18] 85% | [8]; at 50.0 µM 77.2% | [11]; at 50.0 µM 70.3% | [12]; at 33.0 µM 80% | [13]; at 100.0 µM 71% | [14]; at 33.0 µM 79% | [14]; at 100.0 µM 72% | [15]; [18] 72% | [15]; at 50.0 µM 82.9%
inactive: [1]; at 1.2 µM -5% | [1]; at 3.7 µM -5% | [1]; at 11.0 µM -5% | [1]; at 33.0 µM 37% | [1]; at 100.0 µM 49% | [2]; at 1.2 µM -1% | [2]; at 3.7 µM -5% | [2]; at 11.0 µM -7% | [2]; at 33.0 µM 10% | [2]; at 100.0 µM 33% | [3]; at 1.2 µM -2% | [3]; at 3.7 µM 5% | [3]; at 11.0 µM 56% | [3]; at 100.0 µM 63% | [4]; at 1.2 µM -2% | [4]; at 3.7 µM -1% | [4]; at 11.0 µM -2% | [4]; at 100.0 µM 68% | [5]; at 1.2 µM 0% | [5]; at 3.7 µM -2% | [5]; [17] 8% | [5]; at 11.0 µM 9% | [5]; at 33.0 µM 27% | [5]; [18] 62% | [5]; at 100.0 µM 44% | [6]; at 1.2 µM 1% | [6]; at 3.7 µM -5% | [6]; [17] -14% | [6]; at 11.0 µM -5% | [6]; at 33.0 µM 14% | [6]; [18] 59% | [6]; at 100.0 µM 48% | [7]; at 1.2 µM 2% | [7]; at 3.7 µM -4% | [7]; at 11.0 µM 2% | [7]; at 33.0 µM 48% | [8]; [17] -13% | [9]; at 1.2 µM -5% | [9]; at 3.7 µM 4% | [9]; at 11.0 µM -5% | [9]; at 33.0 µM 1% | [9]; at 100.0 µM 18% | [10]; [17] -13% | [10]; [18] -4% | [10]; at 50.0 µM 59% | [11]; at 1.2 µM -2% | [11]; at 3.7 µM -4% | [11]; [17] 6% | [11]; at 11.0 µM 5% | [11]; at 33.0 µM 36% | [11]; [18] 46% | [11]; at 100.0 µM 30% | [12]; at 1.2 µM -3% | [12]; at 3.7 µM -4% | [12]; at 11.0 µM 5% | [12]; at 100.0 µM 62% | [13]; at 1.2 µM -2% | [13]; at 3.7 µM -3% | [13]; at 11.0 µM 5% | [13]; at 33.0 µM 50% | [14]; at 1.2 µM -1% | [14]; at 3.7 µM -2% | [14]; at 11.0 µM 23% | [15]; [17] 5% | [16]; at 1.2 µM -2% | [16]; at 3.7 µM -13% | [16]; at 11.0 µM -1% | [16]; at 33.0 µM 40% | [16]; at 100.0 µM 46%

O=[n+]1c2ccc(Cl)cc2n([O-])c2ccc(Cl)cc21
active: [3]; at 100.0 µM 74% | [5]; at 100.0 µM 81% | [15]; [18] 84%
inactive: [1]; at 1.2 µM 5% | [1]; at 3.7 µM 12% | [1]; at 11.0 µM 23% | [1]; at 33.0 µM 44% | [1]; at 100.0 µM 57% | [2]; at 1.2 µM -2% | [2]; at 3.7 µM 2% | [2]; at 11.0 µM 2% | [2]; at 33.0 µM 7% | [2]; at 100.0 µM 12% | [3]; at 1.2 µM 9% | [3]; at 3.7 µM 18% | [3]; at 11.0 µM 35% | [3]; at 33.0 µM 57% | [4]; at 1.2 µM -3% | [4]; at 3.7 µM -1% | [4]; at 11.0 µM 2% | [4]; at 33.0 µM 5% | [4]; at 100.0 µM 10% | [5]; at 1.2 µM 9% | [5]; at 3.7 µM 19% | [5]; [17] -9% | [5]; at 11.0 µM 39% | [5]; at 33.0 µM 61% | [5]; [18] 47% | [5]; at 50.0 µM -5.4% | [6]; at 1.2 µM -1% | [6]; at 3.7 µM 0% | [6]; [17] 1% | [6]; at 11.0 µM 2% | [6]; at 33.0 µM 9% | [6]; [18] -5% | [6]; at 50.0 µM -1% | [6]; at 100.0 µM 15% | [7]; at 1.2 µM 0% | [7]; at 3.7 µM 2% | [7]; at 11.0 µM 4% | [7]; at 33.0 µM 6% | [7]; at 100.0 µM 10% | [8]; [17] -4% | [8]; [18] 20% | [8]; at 50.0 µM 13.3% | [9]; at 1.2 µM -1% | [9]; at 3.7 µM 0% | [9]; at 11.0 µM 0% | [9]; at 33.0 µM -1% | [9]; at 100.0 µM -1% | [10]; [17] -10% | [10]; [18] -13% | [10]; at 50.0 µM -74.2% | [11]; at 1.2 µM -1% | [11]; at 3.7 µM 0% | [11]; [17] 11% | [11]; at 11.0 µM 2% | [11]; at 33.0 µM 9% | [11]; [18] 22% | [11]; at 50.0 µM -7.55% | [11]; at 100.0 µM 14% | [12]; at 1.2 µM -5% | [12]; at 3.7 µM -8% | [12]; at 11.0 µM 0% | [12]; at 33.0 µM -5% | [12]; at 100.0 µM 10% | [13]; at 1.2 µM -1% | [13]; at 3.7 µM 1% | [13]; at 11.0 µM 0% | [13]; at 33.0 µM 0% | [13]; at 100.0 µM 5% | [14]; at 1.2 µM -6% | [14]; at 3.7 µM -27% | [14]; at 11.0 µM 4% | [14]; at 33.0 µM 21% | [14]; at 100.0 µM 23% | [15]; [17] 11% | [15]; at 50.0 µM 11.7% | [16]; at 1.2 µM 4% | [16]; at 3.7 µM 12% | [16]; at 11.0 µM 25% | [16]; at 33.0 µM 37% | [16]; at 100.0 µM 63%
